Data reported in PubChem BioAssay AID504714 (Sanford-Burnham Center for Chemical Genomics, 2011).
The whole screen tested about 1,000 compounds, of which fewer than 10 were called active. The list is a sample of the results. Values without a mark were called inactive. No rule for the calls is given here.

assay: uracil-DNA glycosylase inhibition, oligo cleavage readout – biochemical, single concentration, fluorescence, FAM/TAMRA oligo, counter-screen for APOBEC3A inhibitor project, confirmation (AID 504714); settings: UDG counterscreen, at 20 µM, stronger effect = higher value

SMILES | inhibition
CCCN1C2=C(C(=O)CCC2)C(c2ccc(O)c(Br)c2)C2=C1CCCC2=O | 0.9%
COc1ccc(CNc2nnnn2C)cc1 | -2.73%
CCN1C(=NCC(C)C)N[C@@H](CCc2ccccc2)[C@H](C(=O)NCC(C)C)[C@H]1C | -1.61%
COC(=O)C[n+]1cccc2ccccc21 | -1.97%
N#Cc1ccsc1NC(=O)CN1CCN(S(=O)(=O)c2cc(Cl)ccc2Cl)CC1 | -0.63%
COc1ccc(Br)cc1CN(C)C(=O)C1CC(=O)N(C2CCCC2)C1 (centres undefined) | 1.84%
COCCCn1c(Cc2csc(Nc3cccc(Cl)c3)n2)nnc1SCC(=O)OC1CCCCC1 | 5.59%
COc1ccc(CCNC(=O)COC(=O)/C=C/c2cccs2)cc1OC | -1.3%
COc1ccccc1CCNC(=O)C1CCN(C(=O)/C=C/c2ccccc2)CC1 | 2%
CCCCNC(=O)CSc1nc2ccc(NC(=O)CSc3nnc(N)s3)cc2s1 | -1.96%
CC(C)CCOc1ccc(C(=O)C[N+]2(C)CCOCC2)cc1 | 1.5%
O=C(c1ccc(CS(=O)(=O)c2ccccc2)o1)N1CCN(c2ccccc2)CC1 | -1.02%
COC(=O)C1=C(C)N(Cc2ccccc2)C(=NCCCOC(C)C)N[C@H]1c1ccccc1 | -3.67%
CC1(C)CC(N2CCN(C(c3ccccc3)c3ccccc3)CC2)=CC(=[N+]2CCCCC2)C1 | -2.53%
S=C(Nc1cccnc1)Nc1ccccn1 | -1.6%
CC1(C)Oc2ccc3ccc(=O)oc3c2/C(=C/NCCO)C1=O | -2.48%
NS(=O)(=O)c1cc(C(=O)OCC(=O)NNC(=O)c2ccccc2)ccc1Cl | 5.01%
O=C1c2oc3ccccc3c(=O)c2C(c2cccc(O)c2)N1c1ccccn1 (centres undefined) | 3.41%
CSc1nnc(SCc2nc3sc(C(=O)O)c(C)c3c(=O)[nH]2)s1 | -3.34%
CCn1c(SCC(=O)Nc2cccc(F)c2)nnc1-c1cc2cc(Br)ccc2o1 | 6.96%
CCOC(=O)c1ccc(NC(=O)CSc2ncccn2)cc1 | 1.35%
Cc1ccc(CCCOC(=O)C[N+]2(C)CCCCC2)cc1 | 0.55%
C[N+](C)(CCCCCC[N+](C)(C)CCCN1C(=O)c2cccc3cccc(c23)C1=O)CCCN1C(=O)c2cccc3cccc(c23)C1=O | 1.2%
CC(Oc1ccc(F)cc1)C(=O)Nc1cc(S(=O)(=O)N2CCOCC2)ccc1N1CCN(C)CC1 (centres undefined) | -3.61%
C=CC1=C(C(=O)O)N2C(=O)[C@@H](NC(=O)/C(=N/OCC(=O)O)c3csc(N)n3)[C@H]2SC1 | -3.4%
O=C(COC(=O)c1cnc(Cl)c(Cl)c1)NCc1ccco1 | 0.62%
Cc1ccc(C(=O)N/N=C\c2cc(Br)c(Br)o2)cn1 | 2.94%

SMILES | inhibition
CC(C)c1ccc(/C=C2\NC(=O)NC2=O)cc1 | -1.04%
CC[n+]1cc(C)ccc1/C=C/c1ccc(N(C)C)cc1 | -2.09%
CS(=O)(=O)c1ccc2c(c1)SC1=NC(=O)/C(=C/c3ccco3)C(=N)N12 | 1.37%
CC(=O)Nc1ccc(NC(=O)C2CCCN(S(=O)(=O)c3ccc(Cl)cc3)C2)cc1 (centres undefined) | 7.05%
CCNC(=O)COC(=O)CCNC(=O)c1cccc(C)c1 | -0.25%
CC(=O)Nc1ccc(Nc2cc(C)nc(Nc3ccc(NC(C)=O)cc3)n2)cc1 | 4.81%
CCCCCCCC[n+]1cccc(C(=O)N2c3c(nc(N)[nH]c3=O)NC(C)C2C)c1 (centres undefined) | -1.86%
C[n+]1ccc(C(=O)NCc2ccccc2)cc1 | -2.62%
CCN1C(=NCCc2cccnc2)N[C@@H](c2ccccc2)[C@H](C(=O)OC)[C@H]1C | -0.96%
O=C(Nc1cccc(-c2nc3ccccc3[nH]2)c1)c1ccc(C(=O)Nc2cccc(-c3nc4ccccc4[nH]3)c2)cc1 | -1.03%
CC(/C=C/c1ccccc1)=N\NC(=O)C1CC1(C)c1ccccc1 (centres undefined) | 1.23%
Cc1cc2c(cc1C)[n+](C)cn2CC(O)COCC1CC=CCC1 (centres undefined) | 4.84%
Cc1csc(SCC(=O)Nc2sccc2C#N)n1 | -2.94%
COc1ccc(C)cc1NC(=O)CCCN1C(=O)NC(C)(C)C1=O | 2.69%
CCN(CC)CCCNC(=O)CCn1nc(-c2ccc(Cl)cc2)ccc1=O | -0.02%
N#Cc1ncc(C(F)(F)F)cc1Oc1cccnc1 | -2.52%
C[N+]1(CCNC(=O)/C=N/O)CCCCC1 | 2.37%
CSc1nnc(-c2ccncc2)n1CCCN1CCCC1=O | 2.58%
C[N+]1(CC(O)COc2ccccc2)CCN(C(=O)c2ccc([N+](=O)[O-])cc2)CC1 (centres undefined) | -0.77%
CCCc1nc(-c2cc3cc(C)ccc3[nH]c2=O)no1 | -1.41%
CCN1C(=NCc2ccc(OC)cc2)N[C@@H](CCc2ccccc2)[C@H](C(=O)NCc2ccc(OC)cc2)[C@H]1C | 2.26%
CCS(=O)(=O)c1ccc(-c2cccc(NC(=O)c3ccc(Br)o3)c2)nn1 | -1.58%
COc1ccc(Cc2nnc(NC(=O)c3ccc(OC)cc3OC)s2)cc1 | 2.26%
Cc1nnc(N/N=C/c2ccccn2)[nH]c1=O | 3.44%
COc1ccccc1-c1noc(CSc2nc(C)cc(=O)[nH]2)n1 | -1.99%
N#Cc1ccccc1CN1C(=O)S/C(=C/c2cccn2-c2cccc(C(=O)O)c2)C1=O | -1.19%
CC[n+]1c(C)n(-c2ccccc2)c2ccc(NC(C)=O)cc21 | -1.23%
